Experimental data: PubChem BioAssay (EPA / NIEHS)
A structure can be active in one record and inactive in another. Active and inactive are the calls of the source. How the source made its calls: active means hit-call score of the fitted dose curve at least 0.9, where 1 is the maximum; inactive means score below 0.9.

Columns and labels:
[1] = APR_HepG2_MitoMembPot_72hr: Apredica 72-hour HepG2 Assay for Mitochondrial Membrane Potential (AID 2282917); conditions: imaging, actives raise or lower the signal
Summary of the method: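 HepG2 cells dosed 72 hr with compound at 0.39–200 uM in duplicate, 0.5% v/v DMSO final. Mitochondria stained with 250 nM MitoTracker Red CMXRos for 30 min before formaldehyde fixation, imaged by high-content fluorescence; bidirectional fit versus DMSO.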

[2] = APR_HepG2_MicrotubuleCSK_72hr: Apredica 72-hour HepG2 Assay for Microtubule CSK Stabilty (AID 2282919); conditions: HepG2 microtubule cytoskeleton, high-content imaging, actives raise or lower the signal
Summary of the method: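 HepG2 cells were exposed 72 hr to compound at 0.39–200 uM in duplicate (0.5% DMSO final), then fixed and permeabilized. Alpha-tubulin immunofluorescence was imaged by high-content microscopy, with bidirectional fitting against DMSO and taxol as positive control.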

[3] = APR_HepG2_StressKinase_72hr: Apredica 72-hour HepG2 Assay for Stress Kinase (AID 2282921); conditions: HepG2 stress kinase (phospho-c-Jun) imaging, actives raise or lower the signal
Summary of the method: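 Dose 0.39–200 uM (10 pts, duplicate), 0.5% DMSO; 72 h; fix 3.7% formaldehyde 30 min RT; Triton permeabilize; anti-phospho-c-Jun/Cy3 + Hoechst 60 min RT; image 20x; fit gain/loss vs DMSO.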

[4] = APR_HepG2_StressKinase_24hr: Apredica 24-hour HepG2 Assay for Stress Kinase (AID 2282922); conditions: HepG2 stress kinase (phospho-c-Jun) imaging, actives raise or lower the signal
Summary of the method: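 HepG2 cells exposed 24 h to 0.39–200 uM compound in duplicate (0.5% v/v DMSO final). Cells fixed in 3.7% formaldehyde, permeabilized and immunostained for phospho-c-Jun; read by high-content fluorescence imaging, fitted bidirectionally against DMSO.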

[5] = APR_HepG2_p53Act_72hr: Apredica 72-hour HepG2 Assay for p53 Activation (AID 2282923); conditions: high-content imaging, actives raise or lower the signal;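 further: average cellular p53 protein immunofluorescence intensity in HepG2 cells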
Summary of the method: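 10-pt conc. 0.39–200 uM, duplicate, 0.5% DMSO; 72 hr exposure; 3.7% formaldehyde fix, 0.5% Triton perm; sheep anti-p53/Cy5 + Hoechst; ArrayScan 20x, 6 images/well; gain/loss fit vs DMSO.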

[6] = APR_HepG2_MitoMass_72hr: Apredica 72-hour HepG2 Assay for Mitochondrial Mass (AID 2282924); conditions: high-content imaging, actives raise or lower the signal;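 further: MitoTracker Red CMXRos stain intensity per cell imaged as mitochondrial mass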
Summary of the method: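 HepG2 cells dosed 72 hr at 0.39–200 uM (0.5% DMSO), in duplicate. MitoTracker Red CMXRos 250 nM loaded 30 min before formaldehyde fixation; high-content fluorescence imaging, bidirectional fit versus DMSO.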

[7] = APR_HepG2_NuclearSize_72hr: Apredica 72-hour HepG2 Assay for Nuclear Size (AID 2282925); conditions: high-content imaging, actives raise or lower the signal
Summary of the method: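 HepG2 cells dosed 72 h at 0.39–200 uM (10 concentrations, duplicate) in 0.5% v/v DMSO final. Fixed, Hoechst 33342-stained nuclei imaged; nuclear diameter measured by automated image analysis. Bidirectional fit versus DMSO.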

[8] = biological target: CCAAT/enhancer-binding protein beta (Homo sapiens) (UniProt P17676); experiment: ATG_C_EBP_CIS: Attagene CIS-FACTORIAL HepG2 Assay for human CCAAT/Enhancer Binding Protein (C/EBP) beta (AID 2282927); conditions: HepG2 Attagene cis-factorial transcription factor reporter; actives raise or lower the signal
Chain of CCAAT/enhancer-binding protein beta (Homo sapiens) (P17676 whole entry, looked up): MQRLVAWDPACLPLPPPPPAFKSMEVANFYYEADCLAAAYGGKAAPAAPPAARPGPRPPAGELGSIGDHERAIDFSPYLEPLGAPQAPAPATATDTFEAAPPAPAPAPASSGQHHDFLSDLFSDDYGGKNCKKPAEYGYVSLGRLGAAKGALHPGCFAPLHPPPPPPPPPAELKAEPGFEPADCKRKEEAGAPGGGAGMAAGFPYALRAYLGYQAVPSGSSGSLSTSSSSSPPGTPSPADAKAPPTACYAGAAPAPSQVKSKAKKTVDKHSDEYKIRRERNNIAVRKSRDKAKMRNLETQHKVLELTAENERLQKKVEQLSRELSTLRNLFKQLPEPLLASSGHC
Summary of the method: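 HepG2 transiently transfected with multiplexed reporter units under cis-regulatory promoters reporting endogenous C/EBPb activity. After 24 h exposure, reporter mRNA assayed by RT-PCR, fluorescent labelling, HpaI digestion and capillary electrophoresis; bidirectional fitting versus DMSO.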

[9] = ATG_CMV_CIS: Attagene CIS-FACTORIAL HepG2 Assay for human CMV (Internal Marker) (AID 2282928); conditions: HepG2 CMV promoter reporter, transcription factor profiling; actives raise or lower the signal;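 further: endpoint acts as a background internal control marker rather than a target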
Summary of the method: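 HepG2 cells transiently transfected with multiple cis-regulated reporter units; 24 h compound exposure. Reporter mRNA quantified by RT-PCR, 6-FAM primer-extension labeling, HpaI digestion and capillary electrophoresis; bidirectional fitting against DMSO baseline.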

[10] = ATG_DR4_LXR_CIS: Attagene CIS-FACTORIAL HepG2 Assay for human Liver X Receptor (LXR), DR4 submotif (AID 2282929); conditions: HepG2 Attagene DR4 cis-reporter, mRNA transcription; actives raise or lower the signal
Summary of the method: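 HepG2 cells transiently transfected with cis-promoter-driven multiplexed reporter units (DR4 element) were dosed for 24 h. Reporter mRNA was quantified by RT-PCR, fluorescent primer extension, HpaI digestion and capillary electrophoresis; bidirectional fitting versus DMSO baseline.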

[11] = biological target: Aryl hydrocarbon receptor (Homo sapiens) (UniProt P35869); experiment: ATG_Ahr_CIS: Attagene CIS-FACTORIAL HepG2 Assay for human Aryl Hydrocarbon Receptor (Ahr) (AID 2282930); conditions: HepG2 AhR cis-factorial reporter transcription; actives raise or lower the signal
Chain of Aryl hydrocarbon receptor (Homo sapiens) (P35869 whole entry, looked up): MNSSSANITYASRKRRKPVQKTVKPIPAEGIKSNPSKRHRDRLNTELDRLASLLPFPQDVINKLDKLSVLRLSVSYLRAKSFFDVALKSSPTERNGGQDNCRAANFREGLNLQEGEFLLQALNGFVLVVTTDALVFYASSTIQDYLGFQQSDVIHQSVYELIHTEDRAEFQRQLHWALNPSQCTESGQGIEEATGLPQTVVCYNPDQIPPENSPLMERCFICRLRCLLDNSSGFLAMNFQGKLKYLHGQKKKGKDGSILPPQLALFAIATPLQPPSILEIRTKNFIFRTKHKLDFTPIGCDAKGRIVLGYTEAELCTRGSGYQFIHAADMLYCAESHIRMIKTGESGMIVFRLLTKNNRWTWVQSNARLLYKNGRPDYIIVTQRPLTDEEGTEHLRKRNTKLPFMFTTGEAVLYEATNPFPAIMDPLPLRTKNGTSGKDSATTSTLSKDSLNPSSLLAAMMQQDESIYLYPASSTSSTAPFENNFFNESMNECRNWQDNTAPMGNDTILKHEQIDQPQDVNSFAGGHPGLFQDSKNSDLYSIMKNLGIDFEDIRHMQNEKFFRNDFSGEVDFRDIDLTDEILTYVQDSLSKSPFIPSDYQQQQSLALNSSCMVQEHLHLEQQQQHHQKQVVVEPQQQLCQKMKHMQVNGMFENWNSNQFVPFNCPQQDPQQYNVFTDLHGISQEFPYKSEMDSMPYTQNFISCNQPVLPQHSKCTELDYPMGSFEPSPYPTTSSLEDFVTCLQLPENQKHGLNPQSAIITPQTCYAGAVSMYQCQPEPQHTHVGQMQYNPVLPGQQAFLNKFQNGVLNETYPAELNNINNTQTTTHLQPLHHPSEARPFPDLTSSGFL
Summary of the method: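 HepG2 cells transiently transfected with cis-element-driven multiplexed reporter units; endogenous AhR activity read as reporter mRNA 24 h after dosing, via RT-PCR, 6-FAM labelling, HpaI digestion and capillary electrophoresis. Bidirectional fit relative to DMSO.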

[12] = ATG_AP_1_CIS: Attagene CIS-FACTORIAL HepG2 Assay for human Activator Protein 1 (AP-1) (AID 2282931); conditions: HepG2 Attagene cis-factorial AP-1 reporter mRNA; actives raise or lower the signal
Summary of the method: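 HepG2 cells transiently transfected with cis-element-driven multiplex reporter units; 24 h compound exposure. Reporter mRNA quantified by RT-PCR, FAM-labelled fragments resolved by capillary electrophoresis; bidirectional fit versus DMSO baseline.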

[13] = ATG_AP_2_CIS: Attagene CIS-FACTORIAL HepG2 Assay for human Activator Protein 2 (AP-2) (AID 2282932); conditions: HepG2 AP-2 cis-reporter, Attagene transcription factor profiling; actives raise or lower the signal
Summary of the method: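 HepG2 cells transiently transfected with cis-element reporter units and exposed for 24 h. Reporter mRNA measured by RT-PCR, FAM labelling, HpaI digestion and capillary electrophoresis. Changes in either direction fitted relative to DMSO.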

[14] = ATG_BRE_CIS: Attagene CIS-FACTORIAL HepG2 Assay for human Bone Morphogenetic Protein (BMP) Response Element (BRE) (AID 2282933); conditions: HepG2 BMP response element reporter, Attagene transcription factor profiling; actives raise or lower the signal
Summary of the method: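 Read-out: reporter mRNA induction quantified by RT-PCR and capillary electrophoresis after 24 h chemical exposure of transfected HepG2 cells. Endogenous factor activity on the BMP response element; gain or loss fitted against DMSO baseline.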

[15] = biological target: Retinoic acid receptor alpha (Homo sapiens) (UniProt P10276); experiment: ATG_DR5_RAR_CIS: Attagene CIS-FACTORIAL HepG2 Assay for human Retinoic Acid Receptor Alpha (RARE), DR5 submotif (AID 2282934); conditions: HepG2 Attagene cis-factorial RARE DR5 reporter, mRNA; actives raise or lower the signal
Chain of Retinoic acid receptor alpha (Homo sapiens) (P10276 whole entry, looked up): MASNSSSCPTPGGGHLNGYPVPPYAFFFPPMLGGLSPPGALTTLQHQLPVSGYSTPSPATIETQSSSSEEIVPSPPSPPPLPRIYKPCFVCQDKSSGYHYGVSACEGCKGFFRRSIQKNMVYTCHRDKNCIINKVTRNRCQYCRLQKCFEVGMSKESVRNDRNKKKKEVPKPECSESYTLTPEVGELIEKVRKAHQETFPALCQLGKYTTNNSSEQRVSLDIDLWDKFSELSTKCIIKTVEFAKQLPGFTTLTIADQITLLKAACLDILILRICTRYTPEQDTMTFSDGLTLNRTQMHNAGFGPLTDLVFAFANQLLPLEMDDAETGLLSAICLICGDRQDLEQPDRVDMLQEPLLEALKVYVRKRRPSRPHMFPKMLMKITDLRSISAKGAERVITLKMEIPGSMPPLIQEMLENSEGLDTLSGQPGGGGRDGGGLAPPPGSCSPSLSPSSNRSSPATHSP
Summary of the method: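 HepG2 cells transiently transfected with multiplexed reporter units; DR5 cis-element drives reporter through endogenous transcription factors. After 24 h dosing, reporter mRNA quantified by RT-PCR, fluorescent labeling, HpaI digestion and capillary electrophoresis; bidirectional fitting versus DMSO.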

[16] = biological target: Transcription factor E2F1 (Homo sapiens) (UniProt Q01094); experiment: ATG_E2F_CIS: Attagene CIS-FACTORIAL HepG2 Assay for human E2F Transcription Factor 1 (AID 2282935); conditions: HepG2 Attagene cis-reporter, E2F reporter RNA transcripts; actives raise or lower the signal
Chain of Transcription factor E2F1 (Homo sapiens) (Q01094 whole entry, looked up): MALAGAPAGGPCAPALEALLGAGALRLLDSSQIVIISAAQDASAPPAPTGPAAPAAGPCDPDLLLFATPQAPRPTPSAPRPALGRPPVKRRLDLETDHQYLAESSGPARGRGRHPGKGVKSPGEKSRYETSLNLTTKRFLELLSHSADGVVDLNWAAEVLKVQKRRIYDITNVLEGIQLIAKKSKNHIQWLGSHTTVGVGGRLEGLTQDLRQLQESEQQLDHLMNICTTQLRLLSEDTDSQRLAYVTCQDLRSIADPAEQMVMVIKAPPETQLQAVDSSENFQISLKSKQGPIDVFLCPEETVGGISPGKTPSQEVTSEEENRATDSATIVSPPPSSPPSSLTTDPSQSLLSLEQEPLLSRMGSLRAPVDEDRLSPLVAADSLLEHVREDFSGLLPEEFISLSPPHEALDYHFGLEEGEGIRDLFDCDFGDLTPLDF
Summary of the method: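 Endogenous E2F1 activity read through cis-promoter reporter units transfected into HepG2. After 24 h compound treatment, reporter mRNA measured by RT-PCR, HpaI digestion and capillary electrophoresis. Bidirectional fit versus DMSO.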

[17] = ATG_CRE_CIS: Attagene CIS-FACTORIAL HepG2 Assay for human cAMP Responsive Element (CRE) binding protein 3 (AID 2282926); conditions: HepG2 CRE cis-reporter, Attagene multiplexed mRNA; actives raise or lower the signal
Summary of the method: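 Human liver HepG2, transient MRTU transfection, 24 h compound exposure. Total RNA → oligo(dT) RT → PCR → 6-FAM primer extension → HpaI cut → CE. Activity called both directions vs DMSO.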

[18] = APR_HepG2_P-H2AX_24hr: Apredica 24-hour HepG2 Assay for H2AX Phosphorylation (AID 2282920); conditions: high-content imaging, actives raise or lower the signal
Summary of the method: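 HepG2, 24 hr, cpd 0.39–200 uM (10 conc, duplicate), DMSO 0.5% v/v final. Fix 3.7% formaldehyde, Triton X-100 permeabilize, anti-phospho-H2A.x 1:200 + Hoechst 2 ug/mL. Imaged, bidirectional fit vs DMSO.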

Measured: AC50

CCOC(=O)NCCOc1ccc(Oc2ccccc2)cc1
active: [1] 78.2 µM | [2] 79.4 µM | [8] 13.4 µM | [9] 13.1 µM | [10] 89.6 µM | [14] 27.9 µM
inactive: [3] | [4] | [5] | [6] | [7] | [11] | [12] | [13] | [15] | [16]

COC(=O)c1ccccc1C(=O)O
inactive: [1] | [2] | [3] | [4] | [5] | [6] | [7] | [8] | [9] | [10] | [11] | [12] | [13] | [14] | [15] | [16]

N#CSCSc1nc2ccccc2s1
active: [1] 25.2 µM | [17] 18.2 µM | [9] 2.95 µM | [10] 3.05 µM | [12] 3.02 µM | [13] 9.15 µM | [14] 3.03 µM
inactive: [2] | [3] | [4] | [7] | [17] | [8] | [9] | [10] | [11] | [12] | [13] | [14] | [15] | [16]

CCCCOC(=O)[C@@H](C)Oc1ccc(Oc2ccc(C(F)(F)F)cn2)cc1
inactive: [1] | [2] | [3] | [4] | [5] | [7] | [17] | [8] | [9] | [10] | [11] | [12] | [13] | [14] | [15] | [16]

C[C@]12C[C@H](O)[C@H]3[C@@H](CCC4=CC(=O)CC[C@@]43C)[C@@H]1CC[C@@H]2C(=O)CO
inactive: [2] | [3] | [4] | [5] | [7] | [8] | [9] | [10] | [11] | [12] | [13] | [14] | [15] | [16]
active: [1] 120 µM

COC(=O)c1ccccc1S(=O)(=O)NC(=O)Nc1nc(OC(F)F)cc(OC(F)F)n1
inactive: [1] | [2] | [3] | [4] | [5] | [7] | [8] | [9] | [10] | [11] | [12] | [13] | [14] | [15] | [16]

CCCCCOC(=O)COc1cc(N2C(=O)C3=C(CCCC3)C2=O)c(F)cc1Cl
inactive: [1] | [2] | [3] | [4] | [7] | [17] | [8] | [9] | [11] | [12] | [13] | [14] | [15] | [16]
active: [18] 119 µM | [10] 32.6 µM
